Here are results for five compounds from PubChem BioAssay AID602240 (Southern Research Specialized Biocontainment Screening …, 2012).

Calls of active or inactive are those of the source. How the calls were made is not given here.

The assay in a line: Vero 76 cell cytotoxicity, dose response, cytotoxicity control, set 2 (AID 602240). The settings on record: Vero 76 cells viability, cytotoxicity counter-screen for VEEV; series mostly up to 50 µM. Background: A counterscreen serves to expose hits that act by an unwanted route or on another target.
As to `O=C(Oc1ccc2ccccc2c1Br)N1CCCCCC1`, the result was inactive.

For `CCN1CCN(Cc2nc3ccc([N+](=O)[O-])cc3c(=O)n2-c2ccccc2F)CC1`, the compound was called inactive. Under `O=c1c2cc([N+](=O)[O-])ccc2nc(CN2CCN(c3ccccc3)CC2)n1-c1ccccc1F` stands “inactive”; under `Clc1ccc2nnnc(-c3ccccc3)c2c1`, “inactive”; under `O=c1nc(Nc2ccc(OCc3ccccc3)cc2)sc2ncccc12`, “inactive”.
